ALR inh: blocks human ALR sulfhydryl oxidase activity; P55789; inhibition, % (no concentration beside the values); 290,000 compounds, 3.8% hits; purified ALR, DTT oxidation, H2O2 HRP-luminol luminescence;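 active = mean replicate inhibition above about 79%, with every replicate also reaching it, limit read from the data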
Target sequence (P55789 whole entry, looked up): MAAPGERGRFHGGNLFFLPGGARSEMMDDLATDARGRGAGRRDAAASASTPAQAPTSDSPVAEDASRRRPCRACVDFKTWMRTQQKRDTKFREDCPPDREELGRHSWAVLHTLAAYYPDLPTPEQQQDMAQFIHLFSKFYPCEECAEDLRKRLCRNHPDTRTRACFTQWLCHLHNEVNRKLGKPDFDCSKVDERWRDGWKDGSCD
APOBEC3G inh: inhibitors of human APOBEC3G DNA deaminase. Q9HC16. AID 493012. inhibition, % at 20 µM. 330,000 compounds, 0.28% hits. recombinant A3G, ssDNA deamination FAM/TAMRA fluorescence;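 active = inhibition of at least 40% at 20 µM, with no more than 30% in the related APOBEC3A deaminase screen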;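 also: plate controls were DMSO wells with A3G for no effect and wells lacking A3G enzyme for full effect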
Target sequence (Q9HC16 whole entry, looked up): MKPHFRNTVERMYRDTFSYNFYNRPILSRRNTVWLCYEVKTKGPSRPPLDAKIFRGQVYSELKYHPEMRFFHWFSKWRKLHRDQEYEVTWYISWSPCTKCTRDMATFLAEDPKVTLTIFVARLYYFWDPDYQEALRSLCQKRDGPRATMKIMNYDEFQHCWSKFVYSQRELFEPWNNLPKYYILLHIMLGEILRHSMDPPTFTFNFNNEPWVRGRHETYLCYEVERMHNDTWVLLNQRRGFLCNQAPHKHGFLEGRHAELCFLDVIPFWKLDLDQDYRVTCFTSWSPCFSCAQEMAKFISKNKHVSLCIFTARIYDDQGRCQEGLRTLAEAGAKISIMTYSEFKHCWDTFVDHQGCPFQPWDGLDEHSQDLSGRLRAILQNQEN
rCAG RNA binder: binds r(CAG) RNA repeats; r(CAG) RNA repeat, TO-PRO-1 dye displacement fluorescence; inhibition, % at 3 µM; AID 651821; 370,000 compounds, 1.3% hits;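 active = inhibition above the plate cutoff, the mean of all test compounds on that plate plus 3 SD, cut at about 35% in these data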;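 also: 0% = DMSO alone and 100% = 100 µM mitoxantrone as full dye displacement; higher means more dye released from RNA so lower well fluorescence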
A3A deaminase: human APOBEC3A DNA deaminase inhibition; recombinant A3A, FAM/TAMRA ssDNA deamination fluorescence; inhibition, % at 20 µM; 330,000 compounds, 0.41% hits;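 active = at least 40% inhibition at 20 µM here, with at most 30% in a related deaminase screen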;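 also: plate controls were A3A with DMSO for no effect and wells lacking A3A enzyme for full effect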
aDG glyco act: increases alpha dystroglycan glycosylation; Pro5-aDG cells, alpha-DG glycosylation AlphaScreen (IIH6); 0% Pro5, 100% B10-LARGE cell signal; activation, % at 10 µM; 360,000 compounds, 0.22% hits; AID 624168;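 active = activation of at least 8% versus controls, or a plate z-score of at least 8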;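 also: Pro5 are CHO cells carrying HIG-tagged alpha-DG that lacks glycosylation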
PHOSPHO1 inh: inhibitors of human PHOSPHO1 phosphatase. Q8TCT1. recombinant PHOSPHO1, absorbance phosphatase assay. inhibition, % at 13.3 µM. 290,000 compounds, 1.1% hits. AID 1565; in the data active = inhibition above about 60%
rCAG binder conf: r(CAG) RNA repeat binding, confirmation. shares compounds with rCAG RNA binder. inhibition, % at 3 µM. AID 652065. 4,300 compounds, 70% hits. TO-PRO-1 dye displacement fluorescence;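 active = inhibition above a per-plate cutoff, the mean inhibition of sample wells plus 3 SD, cut at about 35% in these data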;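 also: loss of TO-PRO-1 fluorescence as compound displaces dye from 1x1 AA loop RNA; 0% = DMSO only wells and 100% = 100 µM mitoxantrone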
DNA CAG counter: DNA CAG dye complex inhibition counter-screen; shares compounds with rCAG RNA binder; d(CAG) DNA oligo TO-PRO-1 dye displacement, fluorescence; inhibition, % at 3 µM; AID 652068; 4,300 compounds, 94% hits;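 active = inhibition above its plate's cutoff, the mean test-well inhibition plus 3 SD, cut at about 4.8% in these data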;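 also: 0% = DNA dye mix with DMSO and 100% = 100 µM mitoxantrone; hits displace the dye from DNA and so lower well fluorescence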
dCAG dye DR: counter-screen for rCAG binders: inhibitors of DNA CAG TO-PRO-1 complex; DNA CAG/GTC duplex TO-PRO-1 dye displacement fluorescence; IC50, µM; shares compounds with rCAG RNA binder; 250 compounds, 20% hits; in the data active = IC50 below about 10 µM
Active calls of the source: *; i = inactive; · = not tested or not shown. Sampled rows, rich in hits. Any-hit rate of the full collection: about 5.4%.

SMILES	ALR inh	APOBEC3G inh	rCAG RNA binder	A3A deaminase	aDG glyco act	PHOSPHO1 inh	rCAG binder conf	DNA CAG counter	others
O=C(N/N=C\C=C\c1ccco1)c1cc(-c2ccc3ccccc3c2)n[nH]1	-4	27	44*	24	0	-9	34	20*
COc1ccccc1Nc1nc2ccccc2n2cnnc12	·	0	77*	0	0	3	7	1
C=CCNc1nc(N)c(C(=C(C#N)C#N)c2ccc(Br)cc2)s1	·	-6	38*	-3	0	-24	22	10*
CC(=C\c1ccccc1)/C=C1/SC(=S)N(CCCC(=O)O)C1=O	14	-8	37*	-3	0	39	49*	15*
COc1ccc(/C=C2\SC(=S)NC2=O)cc1OS(=O)(=O)c1ccc(NC(C)=O)cc1	·	·	88*	·	0	-20	78*	35*
Cn1c(O)c(C2=c3ccccc3=NC2=O)sc1=Nc1ccc(Cl)cc1	7	0	12	1	0	0	·	·
COc1ccc(OC)c(CNC(=O)Cc2c(C(=O)O)[nH]c3ccc(Cl)cc23)c1	2	0	26	1	0	-5	·	·
S=C1NCCN1c1ccc(Cl)cc1	·	·	2	·	·	·	·	·
COc1ccc(OC)c(/C=C2\Oc3cc(OCC(=O)N4CCC(C(=O)O)CC4)ccc3C2=O)c1	2	-6	38*	-1	0	8	42*	8.6*
COc1ccc(Br)cc1/C=C(\C(=O)O)c1ccc(S(=O)(=O)N2CCCC2)s1	6	9	52*	30	0	·	47*	14*
Cc1ccc(CSc2nnc(-c3cccc(S(=O)(=O)N4CCOCC4)c3)n2CC(C)C)cc1	-20	-9	49*	-7	0	-15	0	0
O=C(O)C1=CC[C@@H](c2ccc(Cl)cc2)N(S(=O)(=O)c2ccc(Cl)cc2)[C@H]1c1ccc(F)cc1	2	-9	70*	-5	0	·	68*	30*
CC(c1ccco1)N(C(=O)c1ccccc1NS(=O)(=O)c1cc([N+](=O)[O-])ccc1Cl)c1ccccn1 (configuration not stated)	-4	-2	58*	-2	0	-7	53*	21*
CSCCC(C(=O)NC1CCCC1)n1c(-c2ccncc2)nc2ccccc21 (configuration not stated)	·	·	3	·	0	·	·	·
O=C1CCC/C1=C/Nc1ccc2c(c1)OCO2	52	1	7	3	0	0	·	·
Cc1ccc(C(=O)Nc2ccccc2C(=O)O)cc1S(=O)(=O)Nc1ccc(Br)cc1	98*	-1	83*	4	0	·	86*	56*
O=C(CSc1nnc(-c2cnccn2)n1-c1ccccc1)c1ccccc1Br	·	·	8	·	·	·	·	·
CCc1ccc(NC(=S)N(Cc2ccc(Cl)cc2)Cc2ccc(C(=O)O)cc2)cc1	6	-3	69*	3	0	2	61*	23*
CCCC(=O)OC[C@H]1CN(C2CCCC2)S(=O)(=O)c2c(Oc3ccc(C(C)(C)C)cc3)cccc2O1	·	·	6	·	·	·	·	·
CCn1c2ccccc2c2cc(NC(=O)COC(=O)c3cc(S(N)(=O)=O)c(Cl)cc3Cl)ccc21	-5	-4	36*	-6	0	-7	32	17*
O=C(Nc1ccc(S(=O)(=O)N2CCOCC2)cc1)c1cc(-c2ccccc2O)n[nH]1	17	-9	35*	-6	0	16	24	7.9*
Cc1ccc(-c2cc(-c3nnc4sc(COc5ccccc5)nn34)[nH]n2)cc1	·	·	7	·	·	·	·	·
CN(C)S(=O)(=O)c1ccc(C(=O)Nc2ccccc2C(=O)O)cc1	22	-8	24	-2	0	14	·	·
Cc1ccc(SCc2ccc(C(=O)N3CCCC3)cc2)cc1	-32	8	-7	-1	0	27	·	·
COCCNC(=O)c1c(N)[nH]c(C(=O)c2ccc(Br)cc2)c1-c1ccc(Br)cc1	·	·	2	·	·	·	·	·
SMILES	ALR inh	APOBEC3G inh	rCAG RNA binder	A3A deaminase	aDG glyco act	PHOSPHO1 inh	rCAG binder conf	DNA CAG counter	others
Cc1ccc(OC(C)C(=O)Nc2ccc(S(=O)(=O)Nc3nccs3)cc2)cc1 (configuration not stated)	2	-1	38*	2	0	·	23	6.5*
O=C(Nc1ccccc1)Nc1nnc(Cc2ccccc2F)s1	-1	-4	31	-8	0	23	·	·
O=C(CNC(=O)c1ccccc1Br)N/N=C\c1cc([N+](=O)[O-])cc(Br)c1O	·	5	39*	3	0	6	31	7.9*
Cc1ccc(-c2nc3ccc(C)cn3c2Cc2ccccc2C(F)(F)F)cc1	·	·	36*	·	0	·	20	4
C[C@H](CO)N1C[C@H](C)[C@@H](CN(C)C(=O)Nc2ccc(C(C)(C)C)cc2)OCc2cn(nn2)CCCC1=O	·	·	1	·	·	·	·	·
Cc1cc(S(=O)(=O)Nc2nc(CN3CCOCC3)nc3sc4c(c23)CCCC4)ccc1F	·	-4	30	-1	0	-4	·	·
CCc1ccccc1NC(=O)CSc1nc2[nH]c(=O)cc(O)c2s1	-12	-4	9	3	0	12	·	·
CCOC(=O)c1cccc(NC(=O)/C=C/c2cccc([N+](=O)[O-])c2)c1	-77	-1	4	0	0	-3	·	·

High-throughput results from PubChem BioAssay.
